Pf growth 48h – P. falciparum growth inhibition at 48 hours (one generation). P. falciparum luciferase growth in erythrocytes, 48 h. Potency, µM (highest dose often 28.7 µM), inactives show top-dose activity change, negative = inhibition, usual class: inhibitors. 5.9% of 310,000 active; note: potency is the fitted concentration of half-maximal effect; % is set by controls: 0 for no effect and ±100 for the full control effect
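Luciferase-expressing parasites in RBCs, 2% Hct / 0.1% parasitemia final; RPMI 1640 + 0.5% Albumax; 37 C, 5% CO2, one generation; luminescence read-out, lower signal = inhibition.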
CHX counter – affects cycloheximide protein synthesis inhibition readout, counter-screen | max response, % | AID 2314 | cell reporter, cycloheximide protein synthesis inhibition counterscreen | 12% of 300,000 active; in the data active = max response mostly above about 13%, no sharp cut-off; inactive = mostly below about 14%; note: read at 38.3 µM for the half of the compounds with a filed dose; 0% is about no effect
Pf growth 96h – P. falciparum growth inhibition at 96 hour, primary screen for plastid delayed-death inhibitors. 6.9% of 320,000 active. P. falciparum luciferase reporter growth, 96 h. Potency, µM (top dose mostly 28.7 µM), for inactives: at the top dose activity change, negative = inhibition, usual class: inhibitors; note: potency is the fitted concentration of half-maximal effect; % is set by controls: 0 for no effect and ±100 for the full control effect
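Delayed-death screen, second-generation endpoint: infected erythrocytes, 2% hematocrit, 0.05% parasitemia final; 96 hours at 37 C, 5% CO2; luciferase detection reagent; luminescence decrease equals reduced growth.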
Shiga toxin inh – inhibitors of Shiga toxin in Vero cells | Vero cells, Shiga toxin protein synthesis inhibition reporter | inhibition, % at 38.7 µM | 9.2% of 290,000 active | AID 2315; in the data active = inhibition mostly above about 28%, no sharp cut-off; inactive = mostly below about 43%; note: 0% is about no effect
NS1 function inh – blocks influenza NS1 protein function; 0.4% of 270,000 active; AID 2326; Potency, µM (doses to about 46.1 µM), for inactives: at the highest dose activity, positive = more growth; calls by dose curve; note: potency is the fitted concentration of half-maximal effect; actives are rising curves; nearly all actives have a fitted effect of over 50% in size
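S. cerevisiae expressing influenza A NS1, grown in glucose, washed, then diluted 1:100 into pH 6.0 -URA galactose medium with 23 nl compound. Growth recovery read as OD600; NS1-free strain serves as control.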
FBPA Giardia inh – inhibitors of Giardia lamblia fructose-1,6-bisphosphate aldolase | purified Giardia FBPA | Potency, µM (top dose mostly 59.6 µM), for the others: at the highest dose activity, negative = inhibition, most hits filed as inhibitors | 0.71% of 290,000 active | AID 2451; note: potency is the fitted concentration of half-maximal effect; % is set by controls: 0 for no effect and ±100 for the full control effect; nearly all actives have a fitted effect of over 55% in size
Target sequence (A8B2U2 whole entry, looked up): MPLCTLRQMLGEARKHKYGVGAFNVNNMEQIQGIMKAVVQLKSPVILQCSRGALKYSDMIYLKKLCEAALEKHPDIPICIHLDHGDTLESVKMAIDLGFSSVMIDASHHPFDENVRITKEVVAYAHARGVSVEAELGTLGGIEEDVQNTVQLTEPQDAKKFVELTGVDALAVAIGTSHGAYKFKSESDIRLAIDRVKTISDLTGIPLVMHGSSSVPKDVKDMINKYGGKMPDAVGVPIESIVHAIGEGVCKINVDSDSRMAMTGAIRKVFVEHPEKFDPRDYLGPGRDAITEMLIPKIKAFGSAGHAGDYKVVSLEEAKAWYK
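40 nM FBPA preincubated 10 min at RT with compound (up to 57.5 uM final), then substrate plus GAPDH/TPI/NAD/arsenate coupling and diaphorase/resazurin added. Fluorescence read after 20 min at RT, 525/598 nm.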
* marks the source's active call; other numbers are inactive results; ? = inconclusive; · = no result given. Hits are enriched below; roughly 21% of the tested compounds scored in any of these assays. Unless noted, calls come from the whole dose curve; as a rule, active = well fitted curve in the direction sought with a large enough effect; inconclusive = small, poorly fitted or top-dose-only effect, or another doubt; inactive = no such curve, though single readings can be large; an effect the other way counts as inactive or inconclusive.

SMILES	Pf growth 48h	CHX counter	Pf growth 96h	Shiga toxin inh	NS1 function inh	FBPA Giardia inh
Cc1ccc(CNC(=O)C(c2ccccc2)c2ccccc2)cc1	-19%	-4	-20%	-7	13%	15%
OC(COc1ccc(OCc2ccccc2)cc1)CN1CCOCC1 (configuration not stated)	18%	20*	·	36	1%	-2%
CC(=O)c1cccc(NC(=O)c2ccc(S(=O)(=O)N3CCCC3)cc2)c1	-3%	7	25%	35	6%	-10%
O=C(N/N=C\c1cn(-c2ccccc2)nc1-c1ccccc1)c1ccc2c(c1)OCO2	?	16*	12µM*	23	3%	0%
Cn1c(=O)n(C)c2cc(N3CCCCC3)c(NC(=O)c3cccc(Cl)c3)cc21	10µM*	-2	?	-4	-1%	·
Cc1c(NC(=O)c2ccc(NC(=O)C3CC3)cc2)cccc1C(=O)O	82%	-4	9%	-6	5%	13%
COCC1=C(C(=O)OC)C(c2ccco2)n2ncnc2N1 (configuration not stated)	?	12	?	8	-1%	-1%
COc1ccc(/C=C/C(=O)c2ccc(NC3=NCCCS3)cc2)cc1OC	?	-1	?	-13	·	5%
CCOc1cccc2cc(C(=O)Nc3nccs3)c(=O)oc12	58%	-1	89%	11	-11%	4%
Cc1ccc(CNC(=O)C2CC(c3ccccc3F)=NO2)cc1 (configuration not stated)	51%	-3	50%	-7	-6%	4%
O=c1[nH]cnc2c1sc1nc(C(F)F)cc(-c3ccccc3)c12	-7%	·	18%	·	·	·
CC12CN3CC(C)(CN(C1)C3c1cc3ccccc3[nH]1)C2=O (configuration not stated)	22%	-3	1µM*	-6	-14%	2%
O=C1c2ccc(-c3ccc(F)cc3OCc3ccccc3)cc2S(=O)(=O)c2cccc(C(=O)N3CCCC3)c21	4.7µM*	·	?	·	·	·
CCOCCN1CCN(c2c3c(nc4cc(-c5ccc(F)cc5)nn24)CCC3)CC1	?	-7	24%	-7	-15%	-4%
Fc1ccc(-c2csc(Nc3ccccn3)n2)c(F)c1	273%	46*	12%	40*	-1%	-25%
Oc1ccccc1/C=N/Nc1nc2ccccc2o1	2.6µM*	62*	2.1µM*	97*	-34%	13%
CC(OC(=O)CCc1nc2ccccc2[nH]c1=O)c1ccccc1 (configuration not stated)	9%	-2	?	-13	·	-5%
CCCCc1ccc(-c2nc(N)n[nH]2)cc1	112%	44*	5%	78*	-141%	-6%
COc1ccc(-c2cc3ccccc3n2CC(O)CN2CCCCC2)cc1 (configuration not stated)	-21%	-1	?	-12	8%	?
CC(C)(C)CC(C)(C)c1ccc(O)c(-n2nc3ccccc3n2)c1	?	·	1%	·	·	·
C=CCn1c(O)c(N=NC(=S)Nc2ccccc2F)c2ccccc21	?	14	-11%	-7	·	-9%
O=C(Nc1ccccc1C(=O)Nc1ccncc1)c1cccc([N+](=O)[O-])c1	6%	11	-10%	-9	-12%	·
C#CCOCCOCCOCCNc1nc(N2CCN(C(=O)C([C@@H](C)CC)n3cc(C(N)Cc4ccc(O)cc4)nn3)CC2)nc(N2CCN(C(=O)[C@H](CCC(=O)O)n3cc(C(N)CO)nn3)CC2)n1 (some centres not stated)	3%	-2	18%	-4	2%	-14%
Nc1c(-c2ccccc2)cnn1-c1cccc(Cl)c1	217%	51*	381%	82*	-10%	1%
